# Test results published in PubChem BioAssay (EPA / NIEHS).
# Results filed as inconclusive are left out. Activity calls are given as the source filed them. Rule for the calls, unless noted: active = hit-call score of the fitted dose curve at least 0.9, where 1 is the maximum; inactive = score below 0.9.
# Target: human Thyroid Receptor alpha (THRa1), THRA (gene 7067) (UniProt P10827)
# Experiment: ATG_THRa1_TRANS: Attagene TRANS-FACTORIAL HepG2 Assay for human Thyroid Receptor alpha (THRa1) (AID 2283014; active = hit-call score of the fitted dose curve at least 0.9, where 1 is the maximum)
# Conditions: not given
# Outline: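 HepG2 cells transiently transfected with chimeric NR-Gal4 and GAL4-UAS reporter units, dosed 24 h. Reporter mRNA quantified by RT-PCR, fluorescent labeling, HpaI digestion and capillary electrophoresis; gain-of-signal fit versus DMSO.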
# Sequence of human Thyroid Receptor alpha (THRa1), THRA (gene 7067) (P10827 whole entry, looked up): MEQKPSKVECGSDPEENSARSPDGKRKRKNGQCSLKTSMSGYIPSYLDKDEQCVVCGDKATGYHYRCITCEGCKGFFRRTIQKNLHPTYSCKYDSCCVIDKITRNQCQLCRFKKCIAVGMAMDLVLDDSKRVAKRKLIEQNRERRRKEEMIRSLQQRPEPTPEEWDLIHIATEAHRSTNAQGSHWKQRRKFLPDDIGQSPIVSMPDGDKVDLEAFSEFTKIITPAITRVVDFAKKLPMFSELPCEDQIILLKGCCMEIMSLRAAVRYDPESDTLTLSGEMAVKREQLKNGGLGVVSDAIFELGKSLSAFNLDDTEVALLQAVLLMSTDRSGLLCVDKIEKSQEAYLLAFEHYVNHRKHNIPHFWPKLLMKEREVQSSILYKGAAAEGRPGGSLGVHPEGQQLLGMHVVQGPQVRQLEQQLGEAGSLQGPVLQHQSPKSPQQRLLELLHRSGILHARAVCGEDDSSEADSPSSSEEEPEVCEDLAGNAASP
# Sequence of E-selectin (Homo sapiens) (P16581 whole entry, looked up): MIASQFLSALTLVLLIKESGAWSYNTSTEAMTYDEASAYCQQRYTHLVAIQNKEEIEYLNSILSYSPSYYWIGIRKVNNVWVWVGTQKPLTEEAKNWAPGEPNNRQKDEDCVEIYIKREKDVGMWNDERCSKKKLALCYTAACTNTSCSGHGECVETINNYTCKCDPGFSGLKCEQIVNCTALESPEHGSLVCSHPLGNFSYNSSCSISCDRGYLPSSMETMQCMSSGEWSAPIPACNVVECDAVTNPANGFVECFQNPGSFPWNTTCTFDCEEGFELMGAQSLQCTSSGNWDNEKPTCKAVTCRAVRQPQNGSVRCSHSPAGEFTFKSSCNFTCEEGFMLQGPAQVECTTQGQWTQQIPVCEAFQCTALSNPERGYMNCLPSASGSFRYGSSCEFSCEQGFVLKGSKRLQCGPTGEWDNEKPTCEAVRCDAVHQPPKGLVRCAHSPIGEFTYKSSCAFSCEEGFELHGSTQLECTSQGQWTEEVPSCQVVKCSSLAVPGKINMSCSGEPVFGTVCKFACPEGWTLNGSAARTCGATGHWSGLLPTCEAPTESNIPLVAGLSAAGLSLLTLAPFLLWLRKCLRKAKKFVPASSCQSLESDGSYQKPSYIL
row,SMILES,outcome
1,CC(C)(C)C(=O)C1C(=O)c2ccccc2C1=O,inactive
2,F[Si-2](F)(F)(F)(F)F,inactive
3,OCC(O)CC(F)(F)C(F)(F)C(F)(F)C(F)(F)C(F)(F)C(F)(F)C(F)(F)C(F)(F)F (stereo unspecified),inactive
4,Nc1cccnc1N,inactive
5,CCN=c1cc2oc3cc(NCC)c(C)cc3c(-c3ccccc3C(=O)OCC)c-2cc1C,inactive
6,CCC(C)CO (stereo unspecified),inactive
7,NS(=O)(=O)C(F)(F)C(F)(F)C(F)(F)C(F)(F)C(F)(F)C(F)(F)F,inactive
8,C=C(C)CCCC,inactive
9,CCCCOC(=O)[C@H](C)O,inactive
10,NC(=O)C(F)(F)C(F)(F)C(F)(F)C(F)F,inactive
11,C[C@]12CC[C@H]3C(=CCc4cc(O)ccc43)[C@@H]1CCC2=O,inactive
12,CSc1ccc(O)cc1C,inactive
13,CCCCCCCC/C=C\CCCCCCCC(=O)N(C)CC(=O)O,inactive
14,CO[Si](C)(CCC(F)(F)C(F)(F)C(F)(F)C(F)(F)C(F)(F)C(F)(F)F)OC,inactive
15,CC(O)C#CC(C)O (stereo unspecified),inactive
16,CCCCC(CC)COC(=O)c1ccc(N(C)C)cc1 (stereo unspecified),inactive
17,CNS(=O)(=O)C(F)(F)C(F)(F)C(F)(F)C(F)(F)C(F)(F)C(F)(F)C(F)(F)C(F)(F)F,inactive
18,NC(=O)C(F)(F)C(F)(F)C(F)(F)C(F)(F)C(N)=O,inactive
19,Cc1ccc(O)c(-n2nc3ccccc3n2)c1,inactive
20,O=C=Nc1cccc2c(N=C=O)cccc12,inactive
21,CCN(CC)c1ccc(C=O)cc1,inactive
22,COCCOCCC[Si](C)(O[Si](C)(C)C)O[Si](C)(C)C,inactive

# Read-out: E-selectin (Homo sapiens) (UniProt P16581)
# Experiment: BSK_3C_Eselectin: BioMAP Diversity Plus: 3C Assay for Eselectin Biomarker Activity (AID 2283015);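 note: cell surface E-selectin protein quantified by ELISA 24 h after dosing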
# Conditions: primary human endothelial cells (HUVEC); actives raise or lower the signal
# Outline: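 Primary human umbilical vein endothelial cells (3C system), read 24 h after compound addition; E-selectin measured by ELISA. Bidirectional curve fitting against DMSO baseline; cytotoxicity by parallel SRB total-protein staining.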
row,SMILES,outcome
1,OCC(O)CC(F)(F)C(F)(F)C(F)(F)C(F)(F)C(F)(F)C(F)(F)C(F)(F)C(F)(F)F (stereo unspecified),inactive
2,C=CC(=O)OCC(F)(F)C(F)(F)C(F)(F)C(F)(F)C(F)(F)C(F)(F)C(F)(F)C(F)F,inactive
3,NS(=O)(=O)C(F)(F)C(F)(F)C(F)(F)C(F)(F)C(F)(F)C(F)(F)F,inactive
4,NC(=O)C(F)(F)C(F)(F)C(F)(F)C(F)F,inactive
5,O=S(=O)(OCC(F)(F)F)C(F)(F)C(F)(F)C(F)(F)C(F)(F)F,inactive
6,C[C@]12CC[C@H]3C(=CCc4cc(O)ccc43)[C@@H]1CCC2=O,inactive
7,CO[Si](C)(CCC(F)(F)C(F)(F)C(F)(F)C(F)(F)C(F)(F)C(F)(F)F)OC,inactive
8,NCC(F)(F)C(F)(F)C(F)(F)C(F)(F)C(F)(F)C(F)(F)F,inactive
9,CNS(=O)(=O)C(F)(F)C(F)(F)C(F)(F)C(F)(F)C(F)(F)C(F)(F)C(F)(F)C(F)(F)F,inactive
10,NC(=O)C(F)(F)C(F)(F)C(F)(F)C(F)(F)C(N)=O,inactive
11,Cc1ccc(O)c(-n2nc3ccccc3n2)c1,inactive
12,O=C=Nc1cccc2c(N=C=O)cccc12,inactive
13,CCN(CC)c1ccc(C=O)cc1,inactive
14,O=C(O)CCC(F)(F)C(F)(F)C(F)(F)F,inactive
